Experiment [1] has as its system Jurkat. The experiment in a line: mean cell size (FSC-A) relative to DMSO control (fraction of control); higher = larger cells. Conditions: 48 h. Put shortly: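 Jurkat cells at 600 cells/µl were incubated for 1 h and then treated for 48h with the Enzo Screen-Well FDA Approved Drug Library v2.0 at 25µM, with DMSO at 0.9% (v/v) final. Compounds that reduced counts below 20% of controls were retested in 10-fold dilutions down to 25nM. Cell count and mean cell size, taken as forward scatter area, were measured by flow cytometry relative to solvent-only controls. Each plate carried 6-12 controls, and values are means of 3 biological replicates.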

The test system of experiment [2] is Jurkat. The experiment in a line: cell count relative to DMSO control (fraction of control); higher = more cells (less growth inhibition). Conditions: 48 h.

The structures appear in SMILES notation. Counter-ions that a name gives are not always drawn. ± gives the standard deviation.

The molecule `CN1C(CCl)Nc2cc(Cl)c(S(N)(=O)=O)cc2S1(=O)=O` (configuration not stated) [Methyclothiazide] (concentration: 25 µM) showed a mean cell size in the experiment with Jurkat [1] of 0.982 ± 0.048. In the experiment on Jurkat [2], this molecule registered a cell count of 0.633 ± 0.17.

`CC1(C)O[C@@H]2[C@@H](CO[C@@]3(COS(N)(=O)=O)OC(C)(C)O[C@@H]23)O1` [Topiramate] (concentration: 25 µM): the mean cell size in the experiment with Jurkat [1] stood at 0.969 ± 0.024. For the same molecule, the cell count in the experiment with Jurkat [2] was found to be 1.14 ± 0.14.

In the experiment with Jurkat [1], `C#Cc1cccc(Nc2ncnc3cc(OCCOC)c(OCCOC)cc23)c1` [Erlotinib] (concentration: 25 µM) had a mean cell size of 0.838 ± 0.026. Besides, the cell count in the experiment on Jurkat [2] was 0.666 ± 0.04.

Molecule `CCN(CC)CC(=O)Nc1c(C)cccc1C` [Lidocaine·HCl·H2O] (concentration: 25 µM) registered a mean cell size in the experiment on Jurkat [1] of 1.01 ± 0.033. Also, the cell count in the experiment on Jurkat [2] was found to be 1.03 ± 0.14.

`CNCCCN1c2ccccc2CCc2ccccc21` [Desipramine·HCl] (concentration: 25 µM) came in with a mean cell size in the experiment on Jurkat [1] of 0.9721 ± 0.0012. This molecule gave a cell count in the experiment on Jurkat [2] of 0.721 ± 0.066.

The molecule `CNC[C@H](O)c1ccc(O)c(O)c1` [Epinephrine (L-(-)-Epinephrine-(+)-Bitartrate)] (concentration: 25 µM) yielded a mean cell size in the experiment with Jurkat [1] of 0.959 ± 0.053. The cell count in the experiment on Jurkat [2] is 0.855 ± 0.14.

`COc1cc2nc(N3CCN(C(=O)C4CCCO4)CC3)nc(N)c2cc1OC` (configuration not stated) [Terazosin·HCl] (concentration: 25 µM) showed a mean cell size with Jurkat [1] of 0.997 ± 0.047. This molecule returned a cell count with Jurkat [2] of 0.607 ± 0.059.

Take `CCN(CC)C(=S)SSC(=S)N(CC)CC` [Disulfiram] (concentration: 25 µM): the mean cell size with Jurkat [1] stood at 0.959 ± 0.051. Also, the cell count in the experiment on Jurkat [2] is 0.559 ± 0.15.

For the molecule `Nc1ccc(C(=O)O)c(O)c1` [4-Aminosalicylic Acid] (concentration: 25 µM), the mean cell size in the experiment with Jurkat [1] was 0.914 ± 0.016. In addition, the cell count in the experiment with Jurkat [2] was determined as 0.844 ± 0.14.

`Cc1cccc(Nc2ccncc2S(=O)(=O)NC(=O)NC(C)C)c1` [Torsemide] (concentration: 25 µM) registered a mean cell size with Jurkat [1] of 1.01 ± 0.052. The cell count with Jurkat [2] is 0.866 ± 0.042.

With `C[C@@H]1C/C=C/C=C/C=C/C=C/[C@H](O[C@@H]2O[C@H](C)[C@@H](O)[C@H](N)[C@@H]2O)C[C@@H]2O[C@](O)(C[C@@H](O)C[C@H]3O[C@@H]3/C=C/C(=O)O1)C[C@H](O)[C@H]2C(=O)O` [Natamycin] (concentration: 25 µM), the mean cell size in the experiment on Jurkat [1] was found to be 0.951 ± 0.015. In addition, the cell count in the experiment on Jurkat [2] came to 1.01 ± 0.096.

In the experiment on Jurkat [1], `COc1ccnc(C[S+]([O-])c2nc3cc(OC(F)F)ccc3[nH]2)c1OC` (configuration not stated) [Pantoprazole] (concentration: 25 µM) displayed a mean cell size of 0.9065 ± 0.0044. For the same molecule, the cell count in the experiment on Jurkat [2] was 0.85 ± 0.034.

Regarding `CC(C)c1ccc2oc3nc(N)c(C(=O)O)cc3c(=O)c2c1` [Amlexanox] (concentration: 25 µM), the mean cell size in the experiment on Jurkat [1] stood at 0.923 ± 0.018. Further, the cell count in the experiment on Jurkat [2] turned out to be 0.469 ± 0.12.

In the experiment with Jurkat [1], `Cc1cc(C(=O)NNCc2ccccc2)no1` [Isocarboxazid] (concentration: 25 µM) showed a mean cell size of 0.965 ± 0.057. For the same molecule, the cell count with Jurkat [2] turned out to be 0.735 ± 0.1.

Regarding `CCCNC(C)C(=O)Nc1ccccc1C` (configuration not stated) [Prilocaine·HCl] (concentration: 25 µM), the mean cell size in the experiment with Jurkat [1] was 1 ± 0.022. For the same molecule, the cell count in the experiment on Jurkat [2] turned out to be 0.693 ± 0.13.

In the experiment with Jurkat [1], `Cc1nc(-c2ccc(OCC(C)C)c(C#N)c2)sc1C(=O)O` [Febuxostat] (concentration: 25 µM) gave a mean cell size of 1 ± 0.024. In addition, in the experiment with Jurkat [2], the cell count was found to be 0.592 ± 0.028.

Take `NC1=NCC2c3ccccc3Cc3ccccc3N12` (configuration not stated) [Epinastine·HCl] (concentration: 25 µM): in the experiment with Jurkat [1], the mean cell size was 0.951 ± 0.014. In the experiment with Jurkat [2], this molecule showed a cell count of 1.06 ± 0.077.

For the molecule `CCCOc1ccc(C(=O)OCCN(CC)CC)cc1N` [Proparacaine·HCl] (concentration: 25 µM), the mean cell size in the experiment on Jurkat [1] was found to be 1.06 ± 0.046. In addition, the cell count with Jurkat [2] worked out at 1.07 ± 0.05.

In the case of `CCOc1ccccc1OCCN[C@H](C)Cc1ccc(OC)c(S(N)(=O)=O)c1` [Tamsulosin·HCl] (concentration: 25 µM), in the experiment on Jurkat [1], the mean cell size came out at 0.988 ± 0.037. Besides, in the experiment on Jurkat [2], the cell count was 0.808 ± 0.079.

`CC(=O)OCC(=O)[C@@]1(O)CC[C@H]2[C@@H]3CCC4=CC(=O)CC[C@]4(C)[C@@]3(F)[C@@H](O)C[C@@]21C` [Fludrocortisone Acetate] (concentration: 25 µM) showed a mean cell size in the experiment with Jurkat [1] of 0.932 ± 0.058. The molecule further registered a cell count in the experiment on Jurkat [2] of 0.63 ± 0.033.

Regarding `CCC(C)n1ncn(-c2ccc(N3CCN(c4ccc(OCC5COC(Cn6cncn6)(c6ccc(Cl)cc6Cl)O5)cc4)CC3)cc2)c1=O` (configuration not stated) [Itraconazole] (concentration: 25 µM), the mean cell size with Jurkat [1] came out at 1.11 ± 0.071. The same molecule came in with a cell count in the experiment with Jurkat [2] of 0.323 ± 0.026.

On to `CO/N=C1\CN(c2nc3c(cc2F)c(=O)c(C(=O)O)cn3C2CC2)CC1CN` (configuration not stated) [Gemifloxacin] (concentration: 25 µM), for which the mean cell size in the experiment on Jurkat [1] turned out to be 1.09 ± 0.03. This molecule also yielded a cell count in the experiment with Jurkat [2] of 0.591 ± 0.16.

For `CC(=O)O[C@]1(C(C)=O)CC[C@H]2[C@@H]3C[C@H](C)C4=CC(=O)CC[C@]4(C)[C@H]3CC[C@@]21C` [Medroxyprogesterone Acetate] (concentration: 25 µM), the mean cell size in the experiment on Jurkat [1] turned out to be 0.956 ± 0.065. Further, the cell count in the experiment with Jurkat [2] is 0.352 ± 0.042.

`CN(C)CCCN1c2ccccc2Sc2ccc(Cl)cc21` [Chlorpromazine·HCl] (concentration: 2.5 µM) had a mean cell size in the experiment on Jurkat [1] of 1.06 ± 0.017. This molecule yielded a cell count in the experiment with Jurkat [2] of 0.631 ± 0.15.

`C[C@]12CCC(=O)C=C1CC[C@@H]1[C@@H]2[C@@H](O)C[C@@]2(C)[C@H]1CC[C@]2(O)C(=O)CO` [Hydrocortisone] (concentration: 25 µM) came in with a mean cell size in the experiment on Jurkat [1] of 0.9165 ± 0.0081. This molecule gave a cell count with Jurkat [2] of 0.72 ± 0.092.

Take `CN(C)CCOC(c1ccc(Cl)cc1)c1ccccn1` (configuration not stated) [Carbinoxamine Maleate] (concentration: 25 µM): the mean cell size in the experiment with Jurkat [1] turned out to be 0.968 ± 0.054. For the same molecule, in the experiment on Jurkat [2], the cell count was 0.735 ± 0.064.
